F-actin modifier: cytoskeleton assembly modification; inhibition, % at 2 µM; HUVEC TNFa F-actin phalloidin imaging, high content; 91,000 tested, 0.18% active;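 active means inhibition above the batch mean plus 3 SD and confirmed as a hit by visual image inspection, cut at about 30% in these data, passing the limit was not always enough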
CYP2C9 activ: CYP2C9 (human) activation. recombinant CYP2C9, luciferin-H conversion, luminescence; active compounds read high; factor 1 = untreated enzyme, 0 = blocked. activation factor at 5 µM. 96,000 tested, 1.4% active. AID 1024;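 active means activation factor of 2 or more for CYP2C9 at a 5 µM dose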;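 further: 0 = sulfaphenazole-blocked wells and 1 = vehicle-only wells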
E-sel TNF inh: TNF alpha driven E-selectin expression inhibition; HUVEC TNFa-induced E-selectin immunofluorescence, high content; inhibition, % at 2 µM; 120,000 tested, 0.71% active; AID 1246;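 active means inhibition above the batch mean plus 3 SD, and confirmed as a hit on visual image review, cut at about 43% in these data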;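 further: 0% = TNF-stimulated DMSO wells and 100% = unstimulated control wells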
CYP2C19 activ: cytochrome P450 2C19 (human) activation; activation factor at 5 µM; 96,000 tested, under 10 active; recombinant CYP2C19, luciferin-H EGE luminescence; active compounds read high; 0 = fully inhibited enzyme, 1 = untreated enzyme;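 active means activation factor of at least 2 at 5 µM in the primary screen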;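 further: 0 = wells with 2.5 mM tranylcypromine and 1 = vehicle-only wells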
Target sequence (P33261 whole entry, looked up): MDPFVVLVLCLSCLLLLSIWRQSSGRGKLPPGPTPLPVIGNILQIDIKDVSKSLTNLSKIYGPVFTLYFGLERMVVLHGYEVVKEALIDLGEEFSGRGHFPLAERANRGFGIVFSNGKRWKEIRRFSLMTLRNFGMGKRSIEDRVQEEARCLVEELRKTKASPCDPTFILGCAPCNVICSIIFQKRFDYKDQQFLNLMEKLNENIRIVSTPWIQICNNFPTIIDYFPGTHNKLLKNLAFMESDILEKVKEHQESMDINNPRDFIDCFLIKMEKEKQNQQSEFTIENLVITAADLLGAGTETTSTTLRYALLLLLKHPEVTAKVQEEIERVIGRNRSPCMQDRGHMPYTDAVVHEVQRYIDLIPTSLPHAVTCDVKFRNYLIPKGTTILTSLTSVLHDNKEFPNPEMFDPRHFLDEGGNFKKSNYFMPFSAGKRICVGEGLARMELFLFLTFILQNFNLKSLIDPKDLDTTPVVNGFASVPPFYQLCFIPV
CYP2C9 inhib: human CYP2C9 inhibition; CYP2C9 Supersomes, luciferin-H conversion, luminescence; inhibition, % at 5 µM; 96,000 tested, 20% active; P11712; AID 777;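 active means blocking of liver enzyme CYP2C9 beyond about 50% at 5 µM, limit read from the data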
CYP2C19 inhib: inhibitors of human CYP2C19 | 96,000 tested, 21% active | P33261 | inhibition, % at 5 µM | CYP2C19 Supersomes, luciferin-H EGE luminescence, 30 min;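 active means CYP2C19 inhibition above a set limit at 5 µM in the primary screen, cut at about 50% in these data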;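 further: plate controls were negative control wells for no effect and 2.5 mM tranylcypromine positive control for full effect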
Active calls of the source: *; · = no result given. Hits are enriched below; roughly 22% of the tested compounds scored in any of these assays.

SMILES	F-actin modifier	CYP2C9 activ	E-sel TNF inh	CYP2C19 activ	CYP2C9 inhib	CYP2C19 inhib
COc1ccc(NC(=O)CSc2nnc(NC(=O)CN3CCOCC3)s2)cc1	·	·	-49	·	·	·
Cc1noc2ncnc(Sc3ccc(Cl)cc3)c12	-5	0.9	-5	0.2	10	79*
CCCCOC(=O)c1ccc(NC(=O)c2c(Cl)ccc(Cl)c2OC)cc1	·	·	17	·	·	·
CCN(C(=O)Cc1cccs1)c1nnc(-c2cccnc2)s1	14	0.5	-45	0.5	50*	48
C=CCSc1nc(N)c(C(=O)Nc2ccccc2OC)cc1C(=O)Nc1ccccc1	·	0.4	15	1.1	61*	-12
O=C(CN1C(=O)C2C3C=CC(C3)C2C1=O)OCC(=O)c1ccccc1 (stereo not given)	·	·	10	·	·	·
COc1ccc(C(C)=O)cc1COC(=O)c1cc(C)oc1C	-2	0.3	·	0.4	66*	61*
Cc1ccc(Nc2c(-c3ccc(C)o3)nc3cnccn23)cc1	15	0.7	4	0.4	32	57*
Brc1ccc(OCc2ccccc2)c(CNCc2ccncc2)c1	11	0.2	-26	0	84*	99*
COC(=O)c1sccc1-c1ccc(C(=O)Nc2cccc(Cl)c2)o1	0	0.3	-7	0.6	72*	43
CCN1C(=O)C2(C(C#N)=C(N)Oc3c2c(C)nn3-c2ccccc2)c2ccccc21 (stereo not given)	12	0.2	2	0.4	79*	61*
CCOC(=O)N1CCN(S(=O)(=O)c2cc(OCC)ccc2OCC)CC1	48	0.4	·	0.4	55*	59*
COc1ccccc1-n1c(C)nnc1SCC(=O)Nc1cc(C)cc(C)c1	-4	1.2	14	0.7	-21	27
Cc1ccc2[nH]c3c(c2c1)CN(C(=O)CN1CC(C)OC(C)C1)CC3 (stereo not given)	-12	0.6	7	0.3	35	71*
Cc1ccc(C)c(NS(=O)(=O)c2ccc(OCC(=O)NCC3CCCO3)cc2)c1 (stereo not given)	·	·	24	·	·	·
CC(C)CC1NC(=O)N(CC(=O)N2CCN(S(=O)(=O)c3ccc4ccccc4c3)CC2)C1=O (stereo not given)	-17	1.1	10	0.9	-7	11
OC1(c2cccc(C(F)(F)F)c2)CCN(Cc2nnnn2CCc2ccccc2)CC1	12	·	-4	·	·	·
CCCCCCn1c(SCC(=O)c2c(N)n(C)c(=O)n(C)c2=O)nc2ccccc21	·	0.3	10	0.8	75*	22
O=C(CSCc1ccccc1)Nc1nccs1	·	0.6	·	0.5	44	50*
Cn1ncc2cc(NC(=S)NC(=O)c3ccccc3)ccc21	9	1.1	1	0.5	-8	47
FC(F)(F)c1cccc(NC(=S)NCCc2ccccn2)c1	-3	1	4	0.8	-1	24
CS(=O)(=O)N(CC(=O)NCCSCc1ccccc1)c1ccc2c(c1)OCO2	·	·	16	·	·	·
CC1(C)CC(=O)c2cnc(NC(=O)CCc3ccccc3)nc2C1	15	0.8	-21	0.9	25	9
CCn1c(SCC(=O)OC2CCCCC2)nnc1-c1ccncc1	13	0.6	-11	0.1	41	88*
CCOCC(=O)Nc1ccc(S(=O)(=O)NCCc2ccccc2)cc1	12	0.7	-9	0.4	30	60*
SMILES	F-actin modifier	CYP2C9 activ	E-sel TNF inh	CYP2C19 activ	CYP2C9 inhib	CYP2C19 inhib
CCN1CCN(CC(O)COc2ccc(C)c(C)c2)CC1 (stereo not given)	·	1.1	-20	0.9	-6	8
COc1ccc(/C=C2\C(=O)NC(=S)N2C(=O)c2ccc(C)cc2)cc1	·	·	1	·	·	·
COc1ccc2nc(NC(=S)N(C)C)sc2c1	-10	0.1	-4	0	94*	99*
CCC(C)(C)n1nnnc1C(c1cccnc1)N1CCN(c2cccc(C(F)(F)F)c2)CC1 (stereo not given)	12	0.4	18	0.2	58*	80*
CC1CCCC(C)N1C(=O)c1cc(-c2ccc(Cl)c(Cl)c2)on1 (stereo not given)	-32	1.2	-9	1	-25	4
c1ccc2c(-c3ccncc3)c[nH]c2c1	3	0.1	·	0.1	93*	85*
Cc1ccc(S(=O)(=O)N=C2SCCCS2)cc1	-17	2*	-2	0.6	-104	37
C#CCn1cnc2c(cnn2-c2ccc(C)c(C)c2)c1=O	·	0.7	·	0.4	27	64*
Cn1c(SCC(=O)NCc2cccs2)nnc1-c1cccs1	6	1.1	4	1.2	-14	-16
Cc1cccc2cc(C(c3nnnn3Cc3ccc4c(c3)OCO4)N3CCCC3)c(=O)[nH]c12 (stereo not given)	5	0.5	4	0.6	50*	38
Cc1cnc(C(=O)Nc2ccc(C(C)C)cc2)cn1	·	·	18	·	·	·
CCCNS(=O)(=O)c1ccc(CCC(=O)N2CCN(c3ccc(OC)cc3)CC2)cc1	3	0.1	11	0.2	87*	80*

Bioassay records as filed in PubChem.
